Hit rate of the full screen: of about 420,000 compounds, about 50,000 (12%) were called active. Where a call stands in place of a potency, no number is given. Not shown: some 26% with an inconclusive outcome. The call rests on the fitted dose curve; in most records, active means well fitted inhibition curve with a large enough effect; inconclusive means small, poorly fitted or top-dose-only effect; inactive means flat fitted curve, though single readings scatter. For the sample, actives were picked, then their nearest neighbours and some compounds at random.
experiment: qHTS for Inhibitors of human tyrosyl-DNA phosphodiesterase 1 (TDP1): qHTS in cells in presence of CPT; details: chicken DT40 Tdp1-/-;hTDP1 cells + 20 nM CPT, ATP luminescence, 48 h; series mostly up to 46.2 µM; further: nearly all actives have a fitted effect of over 55% in size
Summary of the method: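 Cell growth measured by CellTiter-Glo luminescence after a minimum 48 h, 37 C compound exposure with 20 nM CPT in Tdp1-knockout DT40 cells stably expressing hTDP1, seeded 400/well; qHTS titration format.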
Potency means the concentration at half of the fitted maximal effect.

SMILES	Potency
O=Cc1c(NCCc2cccc(F)c2)c2ccccc2[nH]c1=O	inactive
Cc1cc(C)cc(OCC(=O)NNC(=O)CCN2C(=O)c3ccccc3C2=O)c1	inactive
CC(=O)c1cccc(NC(=O)N2CCCC2C(=O)NCCc2ccccc2)c1 (stereo unspecified)	inactive
CCN1CCN(C(=O)C2CCCN(S(=O)(=O)c3ccc(OC)c(OC)c3)C2)CC1 (stereo unspecified)	inactive
COc1ccc(NS(=O)(=O)c2cc(NC(=O)c3ccc(S(=O)(=O)N(C)C)cc3)ccc2N2CCOCC2)cc1	inactive
CCOc1ccc(S(=O)(=O)N/N=C(\C)c2ccc(Cl)c(Cl)c2Cl)cc1	inactive
O=S(=O)(O)c1nc2ccccc2n1Cc1ccc(Cl)cc1	inactive
COc1ccc(/C=C(\NC(=O)c2ccc(OC)c(OC)c2)C(=O)NCCc2c[nH]c3ccccc23)cc1	inactive
CC(C)(C)OC(=O)C[C@@H]1C/C=C\C[C@@H](CC(=O)NCCO)C(=O)N[C@H](Cc2c[nH]c3ccccc23)COC1=O	inactive
COc1ccc(-c2cc(NC=O)c3ncc(-c4ccccc4)n3c2)cc1OC	6.51 µM (active)
COc1cc(CCC(=O)Nc2ccncc2Cl)cc(OC)c1OC	inactive
CCn1nc(C)c(NC(=O)/C=C/c2ccc(OC)c(COc3ccc(Br)cc3)c2)c1C	16.4 µM (active)
COc1cccc(-c2nc(Nc3ccncc3)c3ccccc3n2)c1	8.2 µM (active)
COc1ccc(C)cc1NC(=O)CN(C)S(=O)(=O)c1ccc2c(c1)n(C)c(=O)c(=O)n2C	inactive
Cc1ccccc1-c1nc(NC(C)C)nc2cc(-c3ccccc3)sc12	16.4 µM (active)
Cc1nn(Cc2ccc(F)cc2)c(C)c1NC(=O)c1cccnc1Cl	inactive

SMILES	Potency
COc1cc(OC)cc(C(=O)NNC(=O)CCOc2ccccc2OC)c1	inactive
O=C(CN1CCN(Cc2ccccc2)CC1)NC(c1ccccc1)c1ccccc1	14.6 µM (active)
Cc1cc(C)cc(NC(=O)NC2CCN(CC(=O)Nc3cccc(Cl)c3C)CC2)c1	inactive
COc1cc(C2NC(=O)NC(c3ccccc3)=C2C(C)=O)c(Br)cc1OCC(N)=O (stereo unspecified)	inactive
COC(=O)c1ccc(-c2nc3cc(NC(C)=O)ccc3o2)cc1	inactive
CCOc1ccc(NC(=O)Cn2cc(C(=O)c3ccc(C)cc3)c(=O)c3cc4c(cc32)OCCO4)cc1	inactive
Cc1cccc(-n2cc(CN3CCN(C(=O)c4ncn[nH]4)CC3)c(-c3cccc(F)c3)n2)c1	inactive
CCOc1ccc(NC(=O)CN(C)C(=O)Cn2c(=O)cnc3ccccc32)cc1OCC	inactive
COc1ccc(C(=O)Nc2cccc(NC(=O)c3ccc(OC)cc3OC)n2)c(OC)c1	20.6 µM (active)
O=C(Nc1ccc(O)cc1)c1ccc(NC(=O)c2ccco2)cc1	inactive
CCN(CC)CCN1C(=O)C2C(C(=O)Nc3ccc(Br)cc3)C3C=CC2(O3)C1C(=O)NC1CCCCC1 (stereo unspecified)	inactive
COc1ccc(Cn2c(=O)c3oc4ccccc4c3n(CC(=O)Nc3ccc(F)cc3F)c2=O)cc1	inactive
Cc1ccccc1NC(=O)Cc1nc(COC(=O)c2ccc(C(F)(F)F)cc2)cs1	inactive
CC(=O)NC(Cc1c[nH]c2ccccc12)C(=O)NCCc1ccccc1 (stereo unspecified)	inactive
CCC(NC(=O)C1CCCC1)c1ccc(C)cc1 (stereo unspecified)	inactive

Source: PubChem BioAssay AID686979 (National Center for Advancing Translational Sciences (NCATS), 2013)
